Test results published in PubChem BioAssay (NCATS).
Results filed as inconclusive are left out. Calls of active or inactive are those of the source. Calls come from the whole dose curve; as a rule, active = well fitted curve in the direction sought with a large enough effect; inconclusive = small, poorly fitted or top-dose-only effect, or another doubt; inactive = no such curve, though single readings can be large; an effect the other way counts as inactive or inconclusive.

Tests used:
[1] = P-glycoprotein substrates identified in KB-8-5-11 adenocarcinoma cell line, qHTS therapeutic library screen (AID 1346987); note: series mostly up to about 44 µM; nearly all actives have a fitted effect of over 65% in size
Method in brief: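 Luminescence from CellTiter-Glo, read 5 min after addition, quantified survival of KB-8-5-11 (P-gp-overexpressing) cells exposed to compounds for 72 h. AC50 was derived from concentration-response curves.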

[2] = NS1 protein of Zika virus - qHTS assay to identify small molecule inhibitors in human HEK 293 cells (AID 1347053); note: series mostly up to about 46 µM; nearly all actives have a fitted effect of over 55% in size
Method in brief: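 Compound-treated (1 h pre-infection) HEK 293 cells infected with ZIKV MR766, MOI = 0.5; after 24 h at 37 C, NS1 read by TR-FRET; data normalized to uninfected and infected controls.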

[3] = qHTS of pediatric cancer cell lines to identify multiple opportunities for drug repurposing: Primary screen for TC32 cells (AID 1347089); note: nearly all actives have a fitted effect of over 60% in size
Method in brief: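 In the primary qHTS, MIPE compounds were tested at 11 concentrations (0.78 nM to 46 µM) and NPC compounds at 8 (0.59 nM to 46 µM) on TC32 cells for 48 h. CellTiter-Glo luminescence gave viability.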

[4] = qHTS of pediatric cancer cell lines to identify multiple opportunities for drug repurposing: Primary screen for DAOY cells (AID 1347090); note: series mostly up to about 46 µM; nearly all actives have a fitted effect of over 55% in size
Method in brief: (§1)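 Viability measured as metabolically active cells via CellTiter-Glo luminescence following 48 hours of compound exposure, 11-point dilutions in confirmatory testing. 500-1,000 cells/well plated 5 hours before dosing; controls were DMSO and 2.3 µM bortezomib.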

[5] = qHTS of pediatric cancer cell lines to identify multiple opportunities for drug repurposing: Primary screen for SJ-GBM2 cells (AID 1347091)
Method in brief: as §1

[6] = qHTS of pediatric cancer cell lines to identify multiple opportunities for drug repurposing: Primary screen for A673 cells (AID 1347092); note: nearly all actives have a fitted effect of over 45% in size
Method in brief: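 48 h compound exposure, A673, 500-1,000 cells/well, 37 degrees C/5% CO2. MIPE: 11-point, 0.78 nM-46 µM; NPC: 8-point, 0.59 nM-46 µM (final). Readout CellTiter-Glo luminescence after 15 min RT.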

[7] = qHTS of pediatric cancer cell lines to identify multiple opportunities for drug repurposing: Primary screen for SK-N-MC cells (AID 1347093); note: series mostly up to about 46 µM
Method in brief: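 Metabolically active cells were quantified by ATP-dependent luminescence (CellTiter-Glo, 15 min at room temperature) following 48 h treatment. Cells had been plated at 500-1,000 per well and settled for 5 h beforehand.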

[8] = qHTS of pediatric cancer cell lines to identify multiple opportunities for drug repurposing: Primary screen for BT-37 cells (AID 1347094); note: series mostly up to about 57 µM
Method in brief: (§2)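 Quantitative HTS format: each compound titrated (MIPE 11 points from 0.78 nM, NPC 8 points from 0.59 nM) onto cells plated 5 hours earlier. After 48 h at 37 degrees C, CellTiter-Glo luminescence was recorded.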

[9] = qHTS of pediatric cancer cell lines to identify multiple opportunities for drug repurposing: Primary screen for NB-EBc1 cells (AID 1347095)
Method in brief: as §2

[10] = qHTS of pediatric cancer cell lines to identify multiple opportunities for drug repurposing: Primary screen for U-2 OS cells (AID 1347096); note: nearly all actives have a fitted effect of over 50% in size
Method in brief: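 Viability after 48 h compound treatment at 37C, 500-1,000 cells/well, read as ATP luminescence with CellTiter-Glo. Primary screens used 11-point (MIPE, 0.78 nM-46 µM) or 8-point (NPC, 0.59 nM-46 µM) final concentrations; follow-up screens used 11-point dilutions.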

[11] = qHTS of pediatric cancer cell lines to identify multiple opportunities for drug repurposing: Primary screen for Saos-2 cells (AID 1347097); note: nearly all actives have a fitted effect of over 40% in size
Method in brief: as §2

[12] = qHTS of pediatric cancer cell lines to identify multiple opportunities for drug repurposing: Primary screen for SK-N-SH cells (AID 1347098);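 note: DMSO served as neutral control and bortezomib at 2.3 µM as positive control; nearly all actives have a fitted effect of over 65% in size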
Method in brief: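 Cells (500-1,000/well) rested 5 h, then received compounds for 48 h; metabolically active cells were measured by CellTiter-Glo luminescence. Final concentrations spanned up to 46 µM (MIPE, 11-point) or 0.59 nM-46 µM (NPC, 8-point) in primary screens, 11-point in follow-ups.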

Measured: Potency

CC[N+](C)(CC)CCOC(=O)C(O)(c1ccccc1)C1CCCCC1 (stereo not given)
inactive: all assays above

CN(C)C(=O)Nc1ccc(Cl)c(Cl)c1
not listed: [8] | [12]
inactive: all other assays above

COc1ccc(-c2cc(C(F)F)nn2-c2ccc(S(N)(=O)=O)cc2)cc1F
not listed: [11]
inactive: all other assays above

CC1CCc2c(N3CCC(O)CC3)c(F)cc3c(=O)c(C(=O)O)cn1c23 (stereo not given)
not listed: [11]
inactive: all other assays above

Cc1cc2c(OCC(CNC(C)(C)C)OC(=O)c3ccccc3)cccc2[nH]1 (stereo not given)
inactive: all assays above

FC(F)(F)C(F)(F)C(F)(F)C(F)(F)C(F)(F)C(F)(F)C(F)(F)C(F)(F)Br
inactive: all assays above

Nc1nc(N)c(-c2ccccc2)s1
not listed: [11]
inactive: all other assays above

CC(=O)Oc1ccc(C)cc1
inactive: all assays above

C[C@@H](O)[C@H]1C(=O)N2C(C(=O)O)=C(S[C@@H]3CN[C@H](CNS(N)(=O)=O)C3)[C@H](C)[C@H]12
not listed: [7] | [11] | [12]
inactive: all other assays above

CCNC(=O)NCc1cccc(Cl)c1
not listed: [11]
inactive: all other assays above

CCC1Nc2cc(Cl)c(S(N)(=O)=O)cc2S(=O)(=O)N1 (stereo not given)
not listed: [11]
inactive: all other assays above

COc1cc(C(=O)NCc2ccc(OCCN(C)C)cc2)cc(OC)c1OC
not listed: [11]
inactive: all other assays above

C=C1c2cccc(O)c2C(O)=C2C(=O)[C@]3(O)C(O)=C(C(N)=O)C(=O)[C@@H](N(C)C)[C@@H]3[C@@H](O)[C@H]12
not listed: [6] | [12]
inactive: all other assays above

NC(=S)N/N=C/c1cccnc1
not listed: [7]
inactive: all other assays above

Cc1c[nH]c2ccccc12
not listed: [7] | [9]
inactive: all other assays above

CCCN(CCC)S(=O)(=O)c1ccc(C(=O)O)cc1
not listed: [7]
inactive: all other assays above

CC(=O)OCC1=C(C(=O)O)N2C(=O)[C@@H](NC(=O)CSc3ccncc3)[C@H]2SC1
not listed: [7] | [11]
inactive: all other assays above

CCCCCCCCCCCCCCCCO
not listed: [7] | [12]
inactive: all other assays above

CC(=O)Nc1ccc(OCC(O)CNC(C)C)cc1 (stereo not given)
not listed: [7] | [12]
inactive: all other assays above

CCCCC(CC)CN1CN(CC(CC)CCCC)CC(C)(N)C1 (stereo not given)
not listed: [7] | [11]
inactive: all other assays above

c1ccc(CC2=NCCN2)cc1
not listed: [7] | [12]
inactive: all other assays above
